Records with an inconclusive call do not appear. Calls of active or inactive are those of the source. Calls come from the whole dose curve; as a rule, active = well fitted curve in the direction sought with a large enough effect; inconclusive = small, poorly fitted or top-dose-only effect, or another doubt; inactive = no such curve, though single readings can be large; an effect the other way counts as inactive or inconclusive.
Tested on: not listed separately
Experiment: Viability counterscreen for antagonist of constitutive androstane receptor (CAR) against the NCATS DSHEA and TCM libraries (AID 1794837);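 note: compound exposure lasted 24 h before viability reading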
Details: CAR reporter cell line viability counterscreen, qHTS; series mostly up to 40 µM
In short: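 HepG2-CYP2B6-hCAR cells (2,500/well) were allowed to attach for 5 h, then exposed to compounds with 48 uM CITCO for 24 h at 37C. Viability was read by CellTiter-Fluor fluorescence after 1 h.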

SMILES | outcome
C=C(C)[C@H]1CC=C(C)C(=O)C1 | inactive
O=c1cc(-c2ccc(O)cc2)oc2cc(O[C@H]3OC(CO)C(O)C(O)C3O)cc(O)c12 (stereo not given in full) | inactive
COC(=O)C1=CO[C@@H](C)[C@H]2CN3CCc4c([nH]c5ccccc45)[C@@H]3C[C@H]12 | inactive
O=C(/C=C/c1ccc(O)c(O)c1)OC(Cc1ccc(O)c(O)c1)C(=O)O (stereo not given) | inactive
C=C[C@](C)(O)CCC=C(C)C | inactive
O=c1ccc2ccc(O)cc2o1 | inactive
COc1ccc2ccc(=O)oc2c1 | inactive

Tested on: not listed separately
Experiment: Viability counterscreen for agonist of constitutive androstane receptor (CAR) against the NCATS DSHEA and TCM libraries (AID 1794838)
Details: HepG2 cell viability counterscreen, CAR agonist assay, co-treated with 0.75 µM CAR antagonist; series mostly up to 40 µM
In short: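 HepG2-CYP2B6-hCAR cells (2,500/well) attached 5 h, then got compounds plus 0.75 uM PK11195 final. After 24 h at 37C, viability read by CellTiter-Fluor fluorescence (Ex/Em 405/540 nm).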

SMILES | outcome
C=C(C)[C@H]1CC=C(C)C(=O)C1 | inactive
O=c1cc(-c2ccc(O)cc2)oc2cc(O[C@H]3OC(CO)C(O)C(O)C3O)cc(O)c12 (stereo not given in full) | inactive
COC(=O)C1=CO[C@@H](C)[C@H]2CN3CCc4c([nH]c5ccccc45)[C@@H]3C[C@H]12 | inactive
O=C(/C=C/c1ccc(O)c(O)c1)OC(Cc1ccc(O)c(O)c1)C(=O)O (stereo not given) | inactive
C=C[C@](C)(O)CCC=C(C)C | inactive
COc1ccc2ccc(=O)oc2c1 | inactive

Target: Nuclear receptor subfamily 1 group I member 3 (Homo sapiens) (UniProt Q14994)
Experiment: Primary qHTS for agonist of constitutive androstane receptor (CAR) against the NCATS DSHEA and TCM libraries (AID 1794839);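 note: HepG2 cells expressing human CAR with a CYP2B6 reporter plus PK11195 antagonist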
Details: CAR agonist reporter cells, qHTS luminescence, CAR antagonist co-added at 0.75 µM; series mostly up to 40 µM
In short: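 HepG2-CYP2B6-hCAR cells (2,500/well) were attached for 5 h, then treated for 24 h at 37 °C with compounds plus 0.75 µM PK11195. Luciferase luminescence (ONE-Glo) was read, with CellTiter-Fluor viability (Ex/Em 405/540 nm).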

Chain of Nuclear receptor subfamily 1 group I member 3 (Homo sapiens) (Q14994 whole entry, looked up): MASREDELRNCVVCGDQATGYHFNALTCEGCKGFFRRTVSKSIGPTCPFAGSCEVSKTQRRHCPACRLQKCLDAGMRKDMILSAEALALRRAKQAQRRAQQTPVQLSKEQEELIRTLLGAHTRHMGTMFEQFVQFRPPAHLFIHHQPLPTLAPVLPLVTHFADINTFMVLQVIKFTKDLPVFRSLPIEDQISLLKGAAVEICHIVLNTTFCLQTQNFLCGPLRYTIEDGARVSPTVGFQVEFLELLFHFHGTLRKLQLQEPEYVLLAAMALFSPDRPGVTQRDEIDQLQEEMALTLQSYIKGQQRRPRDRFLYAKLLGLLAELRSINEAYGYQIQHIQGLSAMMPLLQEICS

SMILES | outcome
C=C(C)[C@H]1CC=C(C)C(=O)C1 | inactive
O=C(/C=C/c1ccc(O)c(O)c1)OC(Cc1ccc(O)c(O)c1)C(=O)O (stereo not given) | inactive
C=C[C@](C)(O)CCC=C(C)C | inactive
O=c1ccc2ccc(O)cc2o1 | inactive
COc1ccc2ccc(=O)oc2c1 | inactive

Tested on: not listed separately
Experiment: HepG2 viability counterscreen (readout 2: ATP content) against the NCATS DSHEA and TCM libraries (AID 1794840);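 note: HepG2 cells exposed to substances for about 24 h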
Details: ATP content luminescence; series mostly up to 27.3 µM
In short: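 HepG2 cells (1,000 cells/well) attached ~4 h, then treated ~24 h at 37C with substances. Protease activity read by GF-AFC (25 uM final, 30 min, Ex/Em 380/510 nm); ATP content then by CellTiter-Glo luminescence.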

SMILES | outcome
C=C(C)[C@H]1CC=C(C)C(=O)C1 | inactive
O=c1cc(-c2ccc(O)cc2)oc2cc(O[C@H]3OC(CO)C(O)C(O)C3O)cc(O)c12 (stereo not given in full) | inactive
COC(=O)C1=CO[C@@H](C)[C@H]2CN3CCc4c([nH]c5ccccc45)[C@@H]3C[C@H]12 | inactive
O=C(/C=C/c1ccc(O)c(O)c1)OC(Cc1ccc(O)c(O)c1)C(=O)O (stereo not given) | inactive
C=C[C@](C)(O)CCC=C(C)C | inactive
NC(Cc1c[nH]c2ccccc12)C(=O)O (stereo not given) | inactive
O=c1ccc2ccc(O)cc2o1 | inactive
COc1ccc2ccc(=O)oc2c1 | inactive

Tested on: not listed separately
Experiment: HepG2 viability counterscreen (readout 1: protease activity) against the NCATS DSHEA and TCM libraries (AID 1794841);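 note: cells exposed to compounds for about 24 h before the protease read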
Details: qHTS concentration series; series mostly up to 27.3 µM
Source text: Assay Development and Screening Technology Laboratory (ADST)
National Center for Advancing Translational Sciences (NCATS), Rockville, MD
National Institute of Health (NIH), Bethesda, Maryland
Dietary Supplements and Natural Products have minor oversight of their safety and efficacy. We assembled a collection of Dietary Supplements and Natural Products (DSNP) as well as Traditional Chinese Medicinal (TCM) Plant extracts, which were screened against an in vitro panel of assays, including a liver cytochrome p450 enzyme panel, CAR/PXR signaling pathways, and P-gp transporter assays, to assess their activity. This pipeline facilitated the interrogation of Natural Product-Drug Interaction (NaPDI) through prominent metabolizing pathways. In addition, we compared the activity profiles of the DSNP/TCM substances with those of an approved drug collection. Many of the approved drugs have well-annotated mechanisms of action (MOA) while the MOAs for most of the DSNP and TCM samples remain unknown. Based on the premise that compounds with similar activity profiles tend to share similar targets or MOA, we clustered the library activity profiles to identify overlap with the NCATS Pharmaceutical Collection to predict the MOAs of the DSNP/TCM substances. Overall, we highlight four significant bioactivity profiles (measured by p-values) as examples of this prediction. In addition, to assess broad cytotoxicity, we employed screening against a HepG2 cell line.
To this end, we profiled both collections for potential CAR and/or PXR activity, employing a previously published 1536-well qHTS assay.
PROTOCOL TABLE (as described by Inglese J, Shamu CE and Guy RK. 2007)
SEQUENCE No. (e.g., 1, 2, 3, etc.); PARAMETER (e.g., Cells, Incubation, Reagent, etc.); VALUE; DESCRIPTION.
1; Cells; 5 uL; HepG2 cells, white solid-bottom tissue treated Greiner plate.
2; Incubation; 4 hrs; 37C, 95% humidity, 5% CO2.
3; Compounds; 23 nL; Kalypsis pin tool (Wako USA) equipped with a 1536-well pin head to transfer to the assay plates.
4; Incubation; 24 hrs; 37C, 95% humidity, 5% CO2.
5; Reagent; 1 uL; GF-AFC substrate.
6; Incubation; 30 min; 37C, 95% humidity, 5% CO2.
7; Read 1; Fluorescence; EnVision plate reader excitation 380 nm, emission 510 nm.
8; Reagent; 3 uL; CellTiter-Glo (Promega).
9; Centrifuge; 1000 RPM; 15 seconds.
10; Incubation; 30 min; room temperature.
11; Read 2; Luminescence; ViewLux plate reader.
NOTES (numbers refer to Sequence numbers above)
1. 5 uL of HepG2 cells at 2 x 10^5 cells/mL (1,000 cells/well) were dispensed into a 1536-well white solid-bottom tissue treated plate (Greiner Bio-One) using a Multidrop Combi dispenser (Thermo Scientific). This assay use both GF-AFC substrate and Cell-Titer Glo (CTG), measuring cellular protease activity and ATP content, respectively.
2. Plates were incubated at 37C, 95% humidity, and 5% CO2 for ~4 hours to allow for cell attachment.
3. Compounds were transferred (16 nL) via pintool (Wako Automation), for a final concentration range for most substances of 15.6 nM - 31.3 uM.
4. Plates were incubated for ~24 hours.
5. 1 uL addition of GF-AFC substrate (final concentration 25 uM; MP Biomedicals).
6. Plates were incubated at 37C, 95% humidity, and 5% CO2 for 30 minutes.
7. After incubation, plates were read for fluorescence intensity (Ex/Em = 380 nm/510 nm) on an EnVision detector (PerkinElmer, Shelton, Connecticut).
8. Once the detection for fluorescence was completed, plates were dispensed with 3 uL of CellTiter-Glo (Promega, Madison, WI).
9. Plates were centrifuged for 15 seconds at 1,000 RPM's.
10. Plates were incubated for 30 minutes at room temperature.
11. Plates were then read for luminescence intensity on a ViewLux detector.
Inglese J, Shamu CE and Guy RK, Reporting data from high throughput screening of small molecule libraries, Nature Chemical Biology, 2007, 3(8): 438-441. doi.org/10.1038/nchembio0807-438.

SMILES | outcome
C=C(C)[C@H]1CC=C(C)C(=O)C1 | inactive
O=c1cc(-c2ccc(O)cc2)oc2cc(O[C@H]3OC(CO)C(O)C(O)C3O)cc(O)c12 (stereo not given in full) | inactive
COC(=O)C1=CO[C@@H](C)[C@H]2CN3CCc4c([nH]c5ccccc45)[C@@H]3C[C@H]12 | inactive
O=C(/C=C/c1ccc(O)c(O)c1)OC(Cc1ccc(O)c(O)c1)C(=O)O (stereo not given) | inactive

Reference: PubChem BioAssay (NCATS)
